Screening results as filed in PubChem BioAssay.
TRb SRC2 PPI: TRbeta-SRC2 interaction inhibition | AID 1469 | TRbeta-SRC2 peptide binding, fluorescence polarization; receptor liganded with 1 µM T3 | Potency, µM (doses to about 106 µM), most hits filed as inhibitors | hit rate 0.065% among 280,000; also: nearly all actives have a fitted effect of over 50% in size
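TRb LBD 0.6 uM + Texas Red SRC2 peptide 20 nM, 1 uM T3, Tris buffer w/ 5% DMSO; compound pinned, 5 h RT; FP read ex 555/em 632; normalized to unbound and bound controls.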
HttQ103 aggreg: reduces HttQ103-GFP aggregates in PC12 cells. AID 1688. Potency, µM (series often up to 46.1 µM), actives largely listed as inhibitors. PC12 HttQ103-GFP aggregates, Acumen cytometry, 40 h. hit rate 1.1% among 220,000; also: nearly all actives have a fitted effect of over 60% in size
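Aggregate formation scored by laser-scanning cytometer (488 excitation, 500–530 emission) in lysed PC12 cells expressing Q103-GFP after 100 nM tebufenozide induction; library tested in dose series, with ATPLite reagent added in the multiplex.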
HTT ATP protect: protects HTT-Q103 PC12 cells, measured by ATP; PC12 HTT-Q103 induced, cytoprotection, ATP luminescence, 40 h; hit rate 0.14% among 230,000; Potency, µM (top dose mostly 56.4 µM), actives largely listed as activators; also: nearly all actives have a fitted effect of over 45% in size
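Compounds were screened for protection of PC12 cells against cell death after tebufenozide induction (100 nM final) of mutant Huntingtin exon 1 (Q103) fused to GFP.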
Coupling enz: coupling enzyme interference in Giardia aldolase counter-screen. hit rate 0.67% among 290,000. coupling enzyme system counterscreen, AmpLite Red fluorescence. activity change, negative = inhibition, % at 58.2 µM, hits read low; in the data active = activity change below about -30%
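Coupling enzymes only (glyceraldehyde-3-phosphate) + compound, at 57.5 uM final, 10 min RT; add substrate/coupling/AmpLite Red mix, 20 min RT; fluorescence ex 525/em 598 nm. Actives flag coupling-system interference.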
TexasRed fluor: counter-screen for TRb-SRC2 inhibitors: fluorescence interference. TRb/SRC2 Texas Red total fluorescence interference. Potency, µM (highest dose often 106 µM). hit rate 0.29% among 280,000; active = well fitted curve in either direction with a large enough effect; inconclusive = small, poorly fitted or top-dose-only effect
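Human TRb ligand-binding domain at 0.6 uM with 20 nM Texas Red SRC2 peptide in Tris buffer containing 1 uM T3 and 5% DMSO, incubated with compound 5 h at ambient temperature. Total fluorescence (555/632 nm) calculated as parallel + 2 × perpendicular.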
KDM4E inh: JMJD2E (human) inhibition; B2RXH2; JMJD2E catalytic domain, FDH-coupled NADH fluorescence (FDH is formaldehyde dehydrogenase); Potency, µM (doses to about 57.1 µM), usual class: inhibitors; hit rate 1.6% among 230,000; active = well fitted inhibition curve with a large enough effect, not every such curve was filed as active; inconclusive = small, poorly fitted or top-dose-only effect, or another doubt; inactive = no such curve, though single readings can be large or run the other way; also: nearly all actives have a fitted effect of over 50% in size
Target sequence (B2RXH2 1-337 limits assumed): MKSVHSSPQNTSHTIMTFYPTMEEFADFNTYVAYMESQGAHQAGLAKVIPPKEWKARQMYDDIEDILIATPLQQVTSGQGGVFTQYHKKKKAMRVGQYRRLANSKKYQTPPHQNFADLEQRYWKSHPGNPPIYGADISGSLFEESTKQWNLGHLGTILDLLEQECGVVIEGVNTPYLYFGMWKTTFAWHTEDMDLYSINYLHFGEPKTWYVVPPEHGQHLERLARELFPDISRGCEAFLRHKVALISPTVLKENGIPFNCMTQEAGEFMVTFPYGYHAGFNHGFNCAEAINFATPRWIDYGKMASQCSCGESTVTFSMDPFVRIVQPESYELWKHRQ
Numbers stand for hits; 0 = inactive; ? = inconclusive; - = not tested or not shown; [ ] = remark or other dose. Only some compounds are listed: those with a hit (about 2% of all), similar ones and a draw of the others. Unless noted, calls follow the shape of the dose curve; as a rule, active = well fitted curve in the direction sought with a large enough effect; inconclusive = small, poorly fitted or top-dose-only effect, or another doubt; inactive = no such curve, though single readings can be large; an effect the other way counts as inactive or inconclusive.

SMILES	TRb SRC2 PPI	HttQ103 aggreg	HTT ATP protect	Coupling enz	TexasRed fluor	KDM4E inh
C/C=C/C/C=C\CCCCCCCCOC(C)=O	0	-	-	-	0	-
COc1ccc(/C=N/NC(=O)c2ccccc2O)cc1Cn1cc([N+](=O)[O-])cn1	0	0[9.22 µM]	0[10 µM]	0	0	?
O/N=C/c1ccc2ccccc2n1	0	0[9.22 µM]	0[10 µM]	0	0	0
CCOc1ccc(CNC(=O)c2cnc3sc(N4CCOCC4)nn3c2=O)cc1	0	-	-	-	0	-
CC(C)CCNc1nc2c(c(=O)n(Cc3cccc(F)c3)c(=O)n2C)n1C	0	25µM	0	0	0	0
CN1CCN(C(=S)c2cn(Cc3ccccc3F)c3ccccc23)CC1	0	0	?	0	0	0
C/C(=N\NC(=O)c1cc2ccccc2cc1O)c1cc2ccccc2o1	?	0[9.22 µM]	0[10 µM]	0	39.8µM[quencher]	0
CCOC(=O)c1cn(CC)c2ccc(S(=O)(=O)N3CCC(C)CC3)cc2c1=O	0	0	0[0.074 µM]	0	0	0
CCN(CC)c1ccc(C(=O)N/N=C/c2ccccc2OC(F)F)cc1	0	10µM	0[10 µM]	0	0	?
Nc1c(C(=O)OCC2CCCO2)c2nc3ccccc3nc2n1-c1ccc2c(c1)OCCO2 (centres undefined)	0	0	0	-36.9	0	?
Cc1cc(C)n2nc(SCC(=O)N/N=C/c3ccccn3)nc2n1	0	0	-	0	0	?
O=S(=O)(c1ccc(Cl)s1)N1CCN(C/C=C/c2ccccc2)CC1	0	35µM	0[10 µM]	0	0	?
COc1ccc(N2CCN(C(=O)c3cccnc3SCc3cccc(Br)c3)CC2)cc1	0	22.4µM	0	0	0	0
CC(=O)OC(C)(C)C1CC=C(C)CC1 (centres undefined)	0	-	-	-	0	-
O=C(COC(=O)c1ccc([N+](=O)[O-])s1)Nc1ncc(C(F)(F)F)cc1Cl	0	0	0[1.9 µM]	0	0	20µM
O=C(Nc1ccc2ccccc2c1)C(=O)C1C(=O)Nc2ccccc21 (centres undefined)	0	0[9.22 µM]	0[10 µM]	0	0	8.9µM
CCN(CC)S(=O)(=O)c1cccc(C(=O)N/N=C(\C)c2ccc(O)cc2O)c1	0	4µM	0	0	0	25µM
Clc1ccccc1Nc1ncnc2c1nc1n2CCCCC1	0	-	-	-	0	-
COc1ccc([C@H]2CC(=O)c3c(O)cc(O)cc3O2)cc1O	0	0[9.22 µM]	0[10 µM]	0	0	0
COC(=O)c1cc2oc(C)cc2n1CC(=O)Nc1ccc(C(C)C)cc1	0	-	-	-	0	-
CCc1ccc(NS(=O)(=O)c2ccc3[nH]cc(C(=O)N(C)Cc4ccco4)c(=O)c3c2)cc1	0	0.1µM	0	0	0	0
O=C(CN1CCN(Cc2ccccc2F)C1=O)NCc1cccnc1	0	0	0[10 µM]	0	0	0
CCN(CC)C(=O)c1sc(NC(=O)Cc2cccs2)c(C#N)c1C	0	0	0[10 µM]	0	0	0
C=CCN1C(=O)CS/C1=C(\C#N)S(=O)(=O)c1ccc(C)cc1	?	0	0	0	40µM[fluorescent]	0
CC1(C)CCC(NC(=O)[C@H](N)CCC(=O)O)CC1	-	-	0[1.9 µM]	-	-	-
SMILES	TRb SRC2 PPI	HttQ103 aggreg	HTT ATP protect	Coupling enz	TexasRed fluor	KDM4E inh
CC(Oc1ccc(F)cc1)C(=O)Nc1nc(-c2ccc(F)cc2)ns1 (centres undefined)	0	-	-	-	0	-
Fc1cccc(Cl)c1CNc1ccc(N2CCCC2)cc1	0	0	?	0	0	11µM
CN(C)S(=O)(=O)c1cccc(NC(=S)N/N=C/c2ccc(O)c(O)c2O)c1	0	0[9.22 µM]	0[10 µM]	-56	0	7.9µM
Cc1c(NC(=O)c2ccco2)cccc1-c1nc2cccnc2s1	0	10µM	0[10 µM]	0	0	?
CCNc1nc(NCC)n2c(SCc3ccc(F)cc3)nnc2n1	0	2.51µM	0[10 µM]	0	0	0
Cc1ccc(C2C(C#N)=C(N)Oc3n[nH]c(-c4cccs4)c32)cc1 (centres undefined)	0	0	0[10 µM]	0	0	7.1µM
COc1cccc(-n2nnc3c(=O)n(Cc4cccc(F)c4)cnc32)c1	0	0[9.22 µM]	0	0	0	?
Cn1ccnc1/C(=N\NC(=O)c1ccccc1)c1cccc([N+](=O)[O-])c1	0	0	0	0	0	0
CCCn1c(O)c(N=NC(=O)c2ccco2)c2ccccc21	0	0	0[10 µM]	0	0	0
CC(C)c1ccc(Nc2nc3ccc(C(=O)c4ccccc4)cc3n3cnnc23)cc1	0	-	-	-	0	-
CN(C)CCN1CCc2ccccc21	0	0	0	-42.5	0	?
CCOc1cccc(CNc2ccc(O)cc2)c1OCc1ccc(Cl)cc1Cl	25µM	?	0	-50	0	?
Cc1ccn(CC(=O)N/N=C/c2cc([N+](=O)[O-])ccc2O)n1	0	6.3µM	-	0	0	13µM
CCc1ccc(NC(=O)CC2C(=O)N(c3cccc(OC)c3)C(=O)N2Cc2ccco2)cc1 (centres undefined)	0	-	-	-	0	-
COc1ccccc1CNc1nc(-c2ccc(N(C)C)cc2)nc2ccccc12	0	-	0	-32	0	?
O=C(CCc1ccccc1)N1CCc2c([nH]c3ccccc23)C1c1ccc(F)cc1 (centres undefined)	0	-	-	-	0	-
Cc1cc(=O)c2c(O)c3c(O)cc(=O)c4c3c3c(cc(O)c1c23)C(C)(C)C=4O	0	3.16µM	0	0	?	0
COc1cccc(CNc2ccccn2)c1O	-	-	-	0	-	-
COCCCNC(=O)c1c(N)n(-c2ccc3c(c2)OCO3)c2nc3ccccc3nc12	0	0	0	-47.1	0	?
Nc1ccc(-n2nnnc2CN2CCOCC2)cc1	0	0	0[10 µM]	0	0	0
COc1cc(/C=C(\C#N)c2nc3ccccc3s2)cc([N+](=O)[O-])c1O	0	?	-	0	25µM[quencher]	0
COC(=O)C1=C(O)/C(=C\c2cc(C)n(-c3ccccc3F)c2C)N=C1C	0	0	?	0	0	22µM
COc1ccccc1N1CCN(C(=O)C2CCN(S(=O)(=O)c3cnc[nH]3)CC2)CC1	0	-	-	-	0	-
CC(=O)c1nnn(-c2cccc([N+](=O)[O-])c2)c1C	0	0	0	-38.5	0	0
NC(=O)COC(=O)c1oc2ccccc2c1CSc1ccc(Cl)cc1	0	11.2µM	0[10 µM]	0	0	0
O=C(Nc1ccccc1Cc1ccccc1)c1ccccc1NS(=O)(=O)c1ccc(Cl)s1	0	2.5µM	-	0	0	0
O=C(CCC(=O)N/N=C/c1ccccc1O)NCc1ccccc1	0	10µM	0[10 µM]	0	0	?
